The results in this text go back to PubChem BioAssay (Tox21).

“And” between values parts separate entries of the source, which are not always exact repeats. Equal entries are not always repeated. Results filed as inconclusive are left out. A structure can be active in one record and inactive in another. The source made the active and inactive calls. Unless noted, the call rests on the fitted dose curve; in most records, active means well fitted curve in the direction sought with a large enough effect in the repeat runs; inconclusive means weak or mixed curves; inactive means no such curve, though single readings can be large; an effect the other way counts as inactive or inconclusive.

Experiment [1] in a line: qHTS assay to test for compound auto fluorescence at 535 nm (green) in HEK293 cells (AID 720680). On the technique in general: qHTS replaces the single test concentration by a dilution series.
Experiment [2] can be described thus: qHTS assay to test for compound auto fluorescence at 460 nm (blue) in HEK293 cell free culture (AID 720681). In a few lines:
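Blue fluorescence (Ex 405/Em 460 nm, triamterene-equivalent) was read immediately after pin transfer of compound or DMSO into medium (DMEM, 10% FBS) without cells.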

Experiment [3] can be described thus: qHTS assay to test for compound auto fluorescence at 590 nm (red) in HEK293 cell free culture (AID 720683). In a few lines: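 Red-channel autofluorescence of compounds in culture medium (DMEM, 10% FBS), no cells, measured at 540/590 nm. Rose Bengal sodium is the reference fluorophore for equivalence.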
Experiment [4] is described as follows: qHTS assay to test for compound auto fluorescence at 590 nm (red) in HepG2 cell free culture (AID 720684). A digest of the protocol: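 Cell-free; medium MEM + 10% FBS; compound or DMSO added by pintool; read Ex 540/Em 590 nm; Rose Bengal sodium as red reference fluorophore.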
A short description of experiment [5]: qHTS assay to test for compound auto fluorescence at 460 nm (blue) in HepG2 cell free culture (AID 720685). A digest of the protocol: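 Cell-free plates of MEM plus 10% FBS received 23 nL compound or DMSO vehicle; blue-channel (405/460 nm) intensity scored against triamterene as reference fluorophore.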
Experiment [6] in a line: qHTS assay to test for compound auto fluorescence at 535 nm (green) in HepG2 cell free culture (AID 720686).
Experiment [7] can be described thus: qHTS assay to test for compound auto fluorescence at 460 nm (blue) in HepG2 cells (AID 720687). A digest of the protocol: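 Blue-channel autofluorescence (Ex/Em 405/460 nm, triamterene-equivalent) was measured after 1 hr compound exposure at 37 C, 5% CO2. Cells were HepG2, plated overnight at 37 C in MEM plus 10% FBS.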
The nature of experiment [8]: qHTS assay to identify small molecule antagonists of the glucocorticoid receptor (GR) signaling pathway - cell viability counter screen (AID 720693). Further: nearly all actives have a fitted effect of over 55% in size. Further: potency means the concentration at half of the fitted maximal effect.
The nature of experiment [9]: qHTS assay for identifying genotoxic compounds that show differential cytotoxicity against isogenic chicken DT40 cell lines with known DNA damage response pathways - wild type cell line (AID 743012). Further: nearly all actives have a fitted effect of over 60% in size. Further: potency means the concentration at half of the fitted maximal effect. In a few lines: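 Luminescent ATP viability signal (CellTiter-Glo, 30 min RT) recorded after wild type DT40 cells were incubated with compounds for 40 h at 37 C/5% CO2.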

A short description of experiment [10]: qHTS assay for identifying genotoxic compounds that show differential cytotoxicity against isogenic chicken DT40 cell lines with known DNA damage response pathways - Rev3 mutant cell line (AID 743014). Further: nearly all actives have a fitted effect of over 55% in size. Further: potency means the concentration at half of the fitted maximal effect.
Experiment [11] in a line: qHTS assay for identifying genotoxic compounds that show differential cytotoxicity against isogenic chicken DT40 cell lines with known DNA damage response pathways - Rad54/Ku70 mutant cell line (AID 743015). Further: nearly all actives have a fitted effect of over 60% in size. Further: potency means the concentration at half of the fitted maximal effect.
Experiment [12] in a line: qHTS assay to identify small molecule antagonists of the androgen receptor (AR) signaling pathway - cell viability counter screen (AID 743033; further: nearly all actives have a fitted effect of over 45% in size; further: potency means the concentration at half of the fitted maximal effect).
Experiment [13] has as its target Androgen receptor (Homo sapiens) (UniProt P10275). The experiment is described as follows: qHTS assay to identify small molecule antagonists of the androgen receptor (AR) signaling pathway (AID 743035; active means well fitted inhibition curve with a large enough effect in the signal ratio in the repeat runs, not every such curve was filed as active; the % refers to the signal ratio; further: potency means the concentration at half of the fitted maximal effect). A digest of the protocol:
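Quantitative HTS of the Tox21 10K library used HEK293 AR-UAS-bla cells stimulated with R1881 alongside compound for 16 h at 37C, followed by beta-lactamase FRET detection (LiveBLAzer B/G, 2 h, RT).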

For experiment [14] the target is unchanged. The experiment is described as follows: qHTS assay to identify small molecule agonists of the androgen receptor (AR) signaling pathway using the MDA cell line (AID 743040; further: nearly all actives have a fitted effect of over 20% in size). A digest of the protocol: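 Luciferase agonist assay: 16 h compound exposure at 37C without CO2 in MDA-kb2 AR-luc cells, whose MMTV promoter responds to both AR and GR. Luminescence measured after 30 min room-temperature incubation with ONE-Glo.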

Experiment [15] in a line: qHTS assay to identify small molecule antagonists of the androgen receptor (AR) signaling pathway using the MDA cell line - cell viability counter screen (AID 743041; further: nearly all actives have a fitted effect of over 45% in size; further: potency means the concentration at half of the fitted maximal effect). In a few lines:
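Viability read by CellTiter-Fluor fluorescence in the same wells as the antagonist screen, added after 15.5 h of a 16 h, 37C exposure. Human breast carcinoma MDA-kb2 AR-luc cells, compounds co-dosed with agonist R1881.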

Experiment [16] has as its target Androgen receptor (Homo sapiens) (UniProt P10275). The experiment is described as follows: qHTS assay to identify small molecule antagonists of the androgen receptor (AR) signaling pathway using the MDA cell line (AID 743042; further: nearly all actives have a fitted effect of over 55% in size; further: potency means the concentration at half of the fitted maximal effect). In a few lines:
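Antagonist mode: compounds plus R1881 agonist added to MDA-kb2 AR-luc cells, incubated 16 h at 37C. Luciferase reporter luminescence quantified, with multiplexed CellTiter-Fluor readout for cell viability.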

Experiment [17] in a line: qHTS assay to test for compound auto fluorescence at 535 nm (green) in HEK293 cell free culture (AID 720682). A digest of the protocol: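 No cells present: wells hold DMEM supplemented with 10% FBS, into which compound or vehicle is pinned. Green emission is then recorded (485 nm excitation, 535 nm emission) and scaled to fluorescein.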
The target of experiment [18] is Glucocorticoid receptor (Homo sapiens) (UniProt P04150). Nature of the experiment: qHTS assay to identify small molecule agonists of the glucocorticoid receptor (GR) signaling pathway (AID 720691; active means well fitted activation curve with a large enough effect in the signal ratio in the repeat runs, not every such curve was filed as active; the % refers to the signal ratio). As to conditions: GR-bla HeLa, beta-lactamase reporter ratio, 18 h; activation: at 62.4 µM (top of the series). A digest of the protocol:
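Cells: GR-bla HeLa, endogenous GR with stably integrated GRE-beta-lactamase reporter. Treatment 18 h, 37 C, compounds delivered in DMSO. Detection via LiveBLAzer B/G FRET substrate, 2 h RT, fluorescence intensity.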

For experiment [19] the target is unchanged. The experiment is described as follows: qHTS assay to identify small molecule antagonists of the glucocorticoid receptor (GR) signaling pathway (AID 720692; active means well fitted inhibition curve with a large enough effect in the signal ratio in the repeat runs, not every such curve was filed as active; the % refers to the signal ratio). A digest of the protocol: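 Quantitative HTS in antagonist format: HeLa cells expressing endogenous GR and a stably integrated GRE-bla reporter, stimulated with 5 nM dexamethasone (final) alongside test compounds for 18 h.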

In experiment [20] the target is Androgen receptor (Homo sapiens) (UniProt P10275). The experiment is described as follows: qHTS assay to identify small molecule agonists of the androgen receptor (AR) signaling pathway (AID 743036; active means well fitted activation curve with a large enough effect in the signal ratio in the repeat runs, with a control signal flat, not every such curve was filed as active; the % refers to the signal ratio). In a few lines: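 Quantitative HTS of the Tox21 10K library in HEK293 cells bearing a stably integrated UAS-controlled beta-lactamase reporter. Compound exposure lasted 16 h at 37C. Reporter activity was detected by FRET substrate fluorescence after 2 h at room temperature.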
Androgen receptor (Homo sapiens), sequence (P10275 whole entry, looked up): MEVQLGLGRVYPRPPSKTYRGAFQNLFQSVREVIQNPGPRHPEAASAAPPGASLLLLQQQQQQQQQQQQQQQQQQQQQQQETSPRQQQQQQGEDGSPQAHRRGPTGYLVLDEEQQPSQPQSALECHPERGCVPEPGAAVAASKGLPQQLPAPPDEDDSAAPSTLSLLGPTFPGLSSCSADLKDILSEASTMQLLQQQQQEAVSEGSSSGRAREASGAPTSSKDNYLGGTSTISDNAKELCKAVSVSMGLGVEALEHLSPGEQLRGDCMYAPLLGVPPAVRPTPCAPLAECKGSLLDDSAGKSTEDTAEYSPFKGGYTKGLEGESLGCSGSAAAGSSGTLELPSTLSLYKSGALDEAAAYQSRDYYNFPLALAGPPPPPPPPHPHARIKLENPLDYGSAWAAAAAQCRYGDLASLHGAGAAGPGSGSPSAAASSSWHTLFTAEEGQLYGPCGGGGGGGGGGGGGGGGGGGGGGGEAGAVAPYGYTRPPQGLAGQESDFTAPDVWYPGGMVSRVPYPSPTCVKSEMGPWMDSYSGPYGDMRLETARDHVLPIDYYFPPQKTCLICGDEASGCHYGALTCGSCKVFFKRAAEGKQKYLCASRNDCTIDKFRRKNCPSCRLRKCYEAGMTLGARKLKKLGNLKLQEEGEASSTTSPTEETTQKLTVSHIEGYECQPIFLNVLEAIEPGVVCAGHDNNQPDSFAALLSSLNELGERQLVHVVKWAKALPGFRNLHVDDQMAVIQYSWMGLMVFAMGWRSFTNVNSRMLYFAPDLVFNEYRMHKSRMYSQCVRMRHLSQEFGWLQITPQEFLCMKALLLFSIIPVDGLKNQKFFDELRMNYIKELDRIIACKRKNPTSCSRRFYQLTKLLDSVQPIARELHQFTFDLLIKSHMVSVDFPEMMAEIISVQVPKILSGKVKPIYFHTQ

Glucocorticoid receptor (Homo sapiens), sequence (P04150 whole entry, looked up): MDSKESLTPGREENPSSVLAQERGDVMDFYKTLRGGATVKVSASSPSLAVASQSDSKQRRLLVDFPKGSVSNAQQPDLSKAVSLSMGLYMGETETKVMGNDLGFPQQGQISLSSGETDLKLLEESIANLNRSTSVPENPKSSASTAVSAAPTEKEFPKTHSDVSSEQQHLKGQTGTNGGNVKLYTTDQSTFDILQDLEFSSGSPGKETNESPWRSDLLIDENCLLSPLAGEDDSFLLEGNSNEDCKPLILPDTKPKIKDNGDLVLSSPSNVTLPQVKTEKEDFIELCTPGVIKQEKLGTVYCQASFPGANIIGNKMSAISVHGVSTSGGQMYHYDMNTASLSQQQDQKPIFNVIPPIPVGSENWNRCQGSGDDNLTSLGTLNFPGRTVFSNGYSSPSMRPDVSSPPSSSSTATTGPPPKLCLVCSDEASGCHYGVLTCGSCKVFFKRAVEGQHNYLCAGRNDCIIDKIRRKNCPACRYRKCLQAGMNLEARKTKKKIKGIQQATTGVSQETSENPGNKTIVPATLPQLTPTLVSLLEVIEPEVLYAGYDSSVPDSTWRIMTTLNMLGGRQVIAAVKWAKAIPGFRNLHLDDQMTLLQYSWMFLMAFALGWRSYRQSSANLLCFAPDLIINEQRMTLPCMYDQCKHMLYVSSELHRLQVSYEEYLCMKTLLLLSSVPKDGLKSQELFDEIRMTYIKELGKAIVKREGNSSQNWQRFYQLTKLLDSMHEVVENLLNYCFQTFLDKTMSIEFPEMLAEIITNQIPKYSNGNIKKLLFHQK

As to `C=C1C(CCl)(CCl)C2(Cl)C(Cl)C(Cl)C1(Cl)C2(Cl)Cl` (stereo not drawn), the compound was classed as inactive in experiment [1], in experiment [3] and in experiment [4]. Moreover, the Potency entry in experiment [2], in experiment [5], in experiment [6], in experiment [7], in experiment [14] and in experiment [15] was “inactive” each time. Also, the Potency is 13.4 µM (active) in experiment [8]; 4.73 µM (active) and 30.3 µM (active) in [9]; 2.98 µM (active) and 4.28 µM (active) in [10]; 5.96 µM (active) and 17 µM (active) in experiment [11]; “inactive and 54.3 µM (active)” in experiment [12]; 34.3 µM (active) in experiment [13]. Further, the Potency in [16] was 26.6 µM (active).
With `CN(Cc1ccccc1)Cc1ccccc1`, the outcome in [1], in experiment [3] and in experiment [4] was inactive. The Potency result in experiment [2], in experiment [5], in [6], in experiment [7], in [8] and in [10] was “inactive” throughout. Besides, the Potency result in [11], in experiment [12] and in experiment [15] was “inactive” each time.
For `CS(=O)(=O)c1ccc([C@@H](CC2CCCC2)C(=O)Nc2cnccn2)cc1Cl`, the call in experiment [1], in experiment [17], in experiment [3] and in experiment [4] was inactive. The Potency result in experiment [5], in experiment [6] and in [7] was “inactive” each time.
For the compound `CCCCCCCC/C=C\CCCCCCCC(=O)N(CCO)CCO`, the result in [1], in experiment [3] and in experiment [4] was inactive. The Potency entry in experiment [2], in [6] and in [7] was “inactive” each time. Also, the Potency is 48.8 µM (active) in experiment [8], 15.3 µM (active) in experiment [9], 13.6 µM (active) in [11] and 43.1 µM (active) in [15].
In the case of `CN[C@@H]1[C@@H](O[C@H]2O[C@H](CO)[C@@H](N)[C@H](O)[C@H]2O)O[C@H]2C[C@@H](N)[C@@H](O[C@H]3[C@H](O)[C@@H](O)[C@H](N)C[C@@H]3N)O[C@@H]2[C@@H]1O`, in [1], the outcome was inactive. Besides, the Potency result in experiment [2], in experiment [5], in experiment [6], in [7], in experiment [18] and in experiment [19] was “inactive” each time. Besides, the Potency entry in [8], in experiment [10], in [11], in experiment [12], in experiment [13] and in experiment [20] was “inactive” each time. The Potency result in experiment [14], in experiment [15] and in experiment [16] was “inactive” throughout.
In the case of `CSCCC(N)C(=O)O` (stereo not drawn), the compound was classed as inactive in experiment [1] and in experiment [17]. The Potency entry in experiment [5], in experiment [6], in experiment [7], in experiment [18], in [19] and in experiment [8] was “inactive” in each case. The Potency result in [9], in experiment [10], in [11] and in experiment [15] was “inactive” in each case.
Take `CC[C@H]1OC(=O)C[C@@H](O)[C@H](C)[C@@H](O[C@@H]2O[C@H](C)[C@@H](O)[C@H](N(C)C)[C@H]2O)[C@@H](CCN2C[C@H](C)C[C@H](C)C2)C[C@@H](C)C(=O)/C=C/C(C)=C/[C@@H]1CO[C@@H]1O[C@H](C)[C@@H](O)[C@@H](OC)[C@H]1OC`: the call in [1], in experiment [17] and in [4] was inactive. Further, the Potency result in [5], in experiment [6], in experiment [7], in [18], in experiment [8] and in experiment [9] was “inactive” throughout. For the same compound, the Potency entry in experiment [13], in experiment [20], in experiment [15] and in [16] was “inactive” each time.
For the compound `CCCn1c(=O)[nH]c(=O)c2[nH]cnc21`, the compound was classed as inactive in [1], in [17], in experiment [3] and in experiment [4]. The Potency entry in experiment [5], in experiment [6], in [7], in experiment [8], in experiment [9] and in experiment [11] was “inactive” in each case. The Potency result in experiment [12] and in [15] was “inactive” throughout.
